PubChem BioAssay (NCI)
Values joined by “and” are separate entries in the source; they are usually repeats but may differ in a detail not shown here. Equal entries are not always repeated. About 83,000 compounds went through this panel and 20% of them were active in at least one assay; those are over-represented in the sample as a whole.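 Cells were grown in 96-well plates and exposed to the test compound at a single concentration for 48 hours; results are reported as percent growth, with values below 10 considered active.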 A number with no mark means an inactive call. Active and inactive are the calls of the source.

Key:
Test in all cases: NCI-60 one-dose screen, 48 h (100 = growth as untreated, 0 = no growth, -100 = all killed)
Conditions in all cases: 10 µM unless noted
HCT-15 colon = system: HCT-15 colon
HT29 colon = system: HT29 colon
SNB-75 CNS = system: SNB-75 CNS
SNB-19 CNS = system: SNB-19 CNS
U251 CNS = system: U251 CNS
PC-3 prostate = system: PC-3 prostate
SK-MEL-5 melanoma = system: SK-MEL-5 melanoma
UACC-62 melanoma = system: UACC-62 melanoma
LOX IMVI melanoma = system: LOX IMVI melanoma
SK-MEL-28 melanoma = system: SK-MEL-28 melanoma
SK-MEL-2 melanoma = system: SK-MEL-2 melanoma
EKVX NSCLC = system: EKVX NSCLC
SN12C renal = system: SN12C renal
UO-31 renal = system: UO-31 renal
TK-10 renal = system: TK-10 renal
ACHN renal = system: ACHN renal
CAKI-1 renal = system: CAKI-1 renal
A498 renal = system: A498 renal
CCRF-CEM leukemia = system: CCRF-CEM leukemia
MOLT-4 leukemia = system: MOLT-4 leukemia

| SMILES | growth (HCT-15 colon) | growth (HT29 colon) | growth (SNB-75 CNS) | growth (SNB-19 CNS) | growth (U251 CNS) | growth (PC-3 prostate) | growth (SK-MEL-5 melanoma) | growth (UACC-62 melanoma) | growth (LOX IMVI melanoma) | growth (SK-MEL-28 melanoma) | growth (SK-MEL-2 melanoma) | growth (EKVX NSCLC) | growth (SN12C renal) | growth (UO-31 renal) | growth (TK-10 renal) | growth (ACHN renal) | growth (CAKI-1 renal) | growth (A498 renal) | growth (CCRF-CEM leukemia) | growth (MOLT-4 leukemia) |
| --- | --- | --- | --- | --- | --- | --- | --- | --- | --- | --- | --- | --- | --- | --- | --- | --- | --- | --- | --- | --- |
| Cc1cc(=O)oc2cc(OCC(O)CNN3C(=O)c4cccc5c(N6CCN(C)CC6)ccc(c45)C3=O)ccc12 (stereo not given) | 91% | 89.6% | 82.4% | 96.2% | 103% | 105% | 102% | 79.2% | 71% | -17.3% (active) | 92.2% | 97.3% | 88.9% | 83.8% | 138% | 91.2% | 96.2% | 122% | 96.7% | 90.4% |
| CCOC(=O)/C(F)=C/C1CC1CCc1ccc(OCC)cc1 (stereo not given) | 70.6% | 58.5% | 81.3% | 95.4% | 104% | 85.2% | 63.7% | 87.5% | 97.9% | 110% | 102% | 47.7% | 44.9% | 73.8% | 98.2% | 75.1% | 86.1% | 102% | 106% | 98.4% |
| NS(=O)(=O)c1ccc(N2N=C(c3ccc(NC(=O)Nc4ccccc4)cc3)CC2c2ccc(Br)cc2)cc1 (stereo not given) | -89.1% (active) | -57% (active) | -43.1% (active) | -98.2% (active) | -86.2% (active) | -45.2% (active) | -99.8% (active) | -96.2% (active) | -100% (active) | -98.1% (active) | -75.8% (active) | -95.8% (active) | -97.7% (active) | -97.2% (active) | -61.3% (active) | -100% (active) | -85.4% (active) | -79.4% (active) | 0.369% (active) | 9.26% (active) |
| COc1ccc(N=Nc2c(N)nn3c(-c4ccc(F)cc4)ccnc23)cc1 | 54% | 58.6% | 110% | 97.1% | 69.8% | 82.2% | 91.1% | 71.3% | 86.8% | 63.1% | 102% | 80.4% | 89% | 99.6% | 106% | 110% | 94.5% | 108% | 59.9% | 85.5% |
| CS(=O)(=O)Nc1cccc(-n2c(COc3ccc(OC(F)(F)F)cc3)nc3ccccc32)c1 | 94.6% and 105% | 103% and 114% | 55.4% and 95.4% | 93.8% and 101% | 85% and 101% | 70.7% and 103% | 78.8% and 106% | 72.3% and 107% | 83.7% and 110% | 118% and 133% | 86% and 110% | 86.4% and 98% | 113% and 115% | 51.1% and 87.7% | 105% and 111% | 81% and 109% | 61.4% and 99.4% | 98.2% and 127% | 93.3% and 99.8% | 80.3% and 97% |
| c1n[nH]cc1-c1nc2ccc3[nH]ncc3c2c2c1CC1(CCOCC1)CC2 | 39% | 25.9% | 6.74% (active) | 37.4% | 29.3% | 47.4% | 29% | 14% | 29.2% | 27.1% | 24.5% | 55.3% | 28.8% | 55.4% | 29.2% | 22.1% | 4.86% (active) | -3.86% (active) | 19.3% | 22.2% |
| C/C(=N/O)c1ccc(NC(=O)CSc2nnc(-c3ccc4nc(-c5ccc(Cl)cc5)[nH]c4c3)o2)cc1 | 99.1% | 93.2% | 55.8% | 20.8% | -58.8% (active) | 41% | 11% | 10.5% | -64.4% (active) | -61.5% (active) | 65.1% | 99.8% | 28.8% | 87.7% | 121% | 77.3% | 97% | 158% | 32.5% | 19.6% |
| Cn1cc(-c2cc(N)n3nc(-c4c[nH]c5ccc(Cl)cc45)cc3n2)c2cccnc21 | -56.7% (active) | -44.7% (active) | -57.5% (active) | -78.3% (active) | -82% (active) | -51.6% (active) | -97.4% (active) | -86.4% (active) | -93.6% (active) | -93.7% (active) | 81% | -71.9% (active) | -80% (active) | -77.5% (active) | -85.9% (active) | -98.8% (active) | -62.3% (active) | -79.7% (active) | -34.8% (active) | -37.8% (active) |
| COc1ccc([C@H]2C(C(=O)c3ccc(Cl)cc3)C3(N[C@@H]2c2ccccc2)C(=O)Nc2ccccc23)cc1 (stereo not given in full) | 16.4% | 9.82% (active) | 35% | 42.2% | 36.5% | 36.9% | 26% | 9.8% (active) | 12.2% | 49.7% | -29.6% (active) | 21.6% | 6.41% (active) | 13.2% | 43.4% | 11.2% | 14% | 40.2% | 45.8% | 18.9% |
| COc1ccccc1NC(=O)c1ccc(NC(=O)CCl)s1 | -50.8% (active) | -66.1% (active) | 35.9% | 42.1% | -51.2% (active) | -46.7% (active) | -23.3% (active) | -83.2% (active) | -93.4% (active) | 1.77% (active) | 37.1% | 59.7% | -52.8% (active) | -20.5% (active) | -6.19% (active) | 10.2% | -13.1% (active) | 73.1% | -18.9% (active) | -19.5% (active) |
| CC1=C(C)C(=O)C(NCCN2CCOCC2)=C(Br)C1=O | 90.7% | 93.7% | 106% | 91.3% | 44.8% | 61.8% | 62.1% | 39.4% | -28.5% (active) | 75.4% | 68.9% | 46.4% | 52% | 44.7% | 150% | 62.3% | 45.3% | 124% | -21% (active) | 0.284% (active) |
| CCc1ccc(SC2c3cc(OC)ccc3Oc3nc(N)c(C#N)c(N)c32)cc1 (stereo not given) | -45% (active) | -60.5% (active) | -21.3% (active) | 0.536% (active) | -13.4% (active) | 3.3% (active) | -95.9% (active) | -80.7% (active) | -62.2% (active) | 0.874% (active) | -88.8% (active) | -76.2% (active) | 1.31% (active) | 4.16% (active) | -50.1% (active) | 3.73% (active) | -56.5% (active) | -87.9% (active) | 1.76% (active) | -50.1% (active) |
| O=C(CSc1nc2sc3c(c2c(=O)n1-c1ccc(Cl)cc1)CCCC3)NNC(=O)c1ccc(Br)cc1 | 73.9% | 100% | 82.7% | 24.8% | 26.6% | 71.8% | 74.2% | 36.6% | 52.1% | 78.8% | 99.1% | 60.9% | 46% | 62.3% | 139% | 91.2% | 71.4% | 127% | 61.2% | 73.2% |
| COc1ccc(-n2c(NC(=O)N3CCN(C)CC3)c(C#N)c3ccccc32)cc1 | 57.5% | 84.2% | -4.12% (active) | 52.9% | 41.9% | 58.2% | 37.4% | 50.9% | 9.35% (active) | 68.8% | 72.9% | 12.3% | 23% | -15.6% (active) | 12.4% | 21.9% | 15% | 139% | 60.5% | 43.9% |
| O=C(Nc1ccc(-c2ccc3c(c2)NC(=O)/C3=C\c2ccc[nH]2)cc1)Nc1cccc(Cl)c1 | -32.5% (active) | -61.5% (active) | 16.6% | 19.8% | -52.4% (active) | 13.5% | -45.7% (active) | -36.3% (active) | -88.4% (active) | -4.21% (active) | -52.8% (active) | -19.6% (active) | 40.7% | 10.5% | -12.1% (active) | -19.6% (active) | -14.9% (active) | 21.6% | 13.7% | 5.1% (active) |
